An excerpt weighted towards active compounds, which were near 2.7% of everything screened.
pAkt inh: HTS Assay for Inhibitors of Akt Phophorylation: Primary Screen. Neuro2A IGF-stimulated pAkt S473 HTRF, 20 min; hits give low values. activity change, % for hits at 50 µM. 360,000 compounds, 0.32% hits; in the data active = activity change below about -80%; inconclusive = mostly about -51% to -80%
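Single-point screen (50 µM final compound) in Neuro2A cells stimulated 20 min with 6 nM IGF at 37 deg C. After lysis, Ser473-phosphorylated Akt read by HTRF (ex 330 nm, em 615/665 nm) as the 665/615 ratio.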
gsp ag: qHTS for Agonist of gsp, the Etiologic Mutation Responsible for Fibrous Dysplasia/McCune-Albright Syndrome: qHTS; AID 624287, 2012; Potency, µM (highest dose often 76.9 µM), actives largely listed as activators; 340,000 compounds, 0.13% hits; gsp mutant cells, cAMP HTRF, 30 min; active = well fitted activation curve with a large enough effect; inconclusive = small, poorly fitted or top-dose-only effect, or another doubt; inactive = no such curve, though single readings can be large or run the other way; cell line not stated here;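 note: phosphodiesterase inhibitor Ro 20-1724 added with compounds to block cAMP breakdown; nearly all actives have a fitted effect of over 60% in size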
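Cells in DMEM/10% FBS with G418 were pretreated with compounds in DMSO plus […] (300 uM stock) for 30 min at 37C. cAMP was measured by HTRF (cAMP-d2 plus anti-cAMP antibody-K) after 30 min at room temperature.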
gsp antag: qHTS for Antagonists of gsp, the Etiologic Mutation Responsible for Fibrous Dysplasia/McCune-Albright Syndrome: qHTS | Potency, µM (highest dose often 76.9 µM), usual class: inhibitors | 340,000 compounds, 0.4% hits | gsp-mutant cells, cAMP HTRF, 30 min | AID 624288, 2012; calls by dose curve; cell line not stated here;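 note: intracellular cAMP measured with PDE inhibitor Ro 20-1724 present during compound exposure; nearly all actives have a fitted effect of over 65% in size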
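Cells in G418 medium, seeded 16-24 h, 37C; buffer exchange to DPBS + 1 mM CaCl2, 0.5 mM MgCl2, 0.05% BSA; cpds in DMSO + […] (300 uM stock), 30 min 37C; HTRF cAMP detection.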
ClpP mod: qHTS Assay for Activators of ClpP | ATP-dependent Clp protease proteolytic subunit (Bacillus subtilis (strain 168)), P80244 | purified B. subtilis ClpP, FRET peptide cleavage, 20 min | Potency, µM (top dose mostly 57.5 µM) | 340,000 compounds, 1.9% hits | AID 651965, 2013; active = well fitted falling curve with a large enough effect; inconclusive = small, poorly fitted or top-dose-only effect; inactive = no such curve, though single readings can be large or run the other way; note: the source files actives as falling curves though it sought activators and does not explain the sign; nearly all actives have a fitted effect of over 65% in size
Target sequence (P80244 whole entry, looked up): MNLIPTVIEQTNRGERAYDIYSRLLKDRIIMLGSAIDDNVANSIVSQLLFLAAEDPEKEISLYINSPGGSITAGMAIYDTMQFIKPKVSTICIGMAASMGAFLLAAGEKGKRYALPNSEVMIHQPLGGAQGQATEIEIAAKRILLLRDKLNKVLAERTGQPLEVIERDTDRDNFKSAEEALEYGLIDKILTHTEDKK
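Purified B. subtilis ClpP, 10 microg/mL final in Tris/HCl pH8 with KCl, BSA, glycerol and Tween-20, cleaved an Abz/nitrotyrosine-quenched decapeptide. Fluorescence (ex 320, em 430) was read at 0 and 20 min at room temperature. Delta was normalized to 5.8 microM ADEP and DMSO/no-enzyme controls.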
RXFP1 ag: qHTS Assay for Agonists of the Relaxin Receptor RXFP1; Potency, µM (highest dose often 57.5 µM), usual class: activators; HEK293T-RXFP1 cAMP TR-FRET, 30 min; response scale: percent of porcine relaxin response, buffer zero; Relaxin receptor 1 (Homo sapiens), Q9HBX9; AID 2676, 2010; 370,000 compounds, 0.3% hits; active = well fitted activation curve with a large enough effect; inconclusive = small, poorly fitted or top-dose-only effect; note: nearly all actives have a fitted effect of over 60% in size
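cAMP rise read by TR-FRET after 30 min, 37C compound exposure (up to 58 uM) in RXFP1-transfected HEK293 cells with Ro 20174 present. EC50 from Hill-equation fits, with 29 nM porcine relaxin as 100% and buffer as basal.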
RXFP1 antag: qHTS Assay for Antagonists of the Relaxin Receptor RXFP1 | Relaxin receptor 1 (Homo sapiens), Q9HBX9 | HEK293-RXFP1, relaxin-stimulated cAMP HTRF, 30 min; hits give low values | activity change, negative = inhibition, % at 57.5 µM | 350,000 compounds, 0.59% hits;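 active = activity change of -60% or lower, but not beyond a set lower limit; inconclusive = change between -60% and -40%, or beyond the set limit; inactive = change above -40%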
Each line names hits and unclear results; the compound was inactive in the other large screens; ! = not active in a repeat.

C(=N\NCc1ccccc1)/c1ccc2nccnc2c1	gsp ag inconclusive
Cc1cc(-c2ccc(Cl)cc2)n2nc(N)nc2n1	ClpP mod 18µM
COc1ccc(C2C(C(=O)N3CCN(c4ccccc4F)CC3)c3ccccc3C(=O)N2C)cc1 (configuration not stated)	pAkt inh -128.7%
COc1cc2c(cc1OC)CN(C(C)C(=O)Nc1ccc(NC(C)=O)cc1)CC2 (configuration not stated)	none
NC(=O)COc1ccc2cc(-c3ccccc3)c(=O)oc2c1	none
CC1(C)Oc2cc(N)c([N+](=O)[O-])cc2O1	ClpP mod 32µM
CCc1ccccc1NC(=O)C1(S(=O)(=O)c2ccc(Cl)cc2)CC1	none (no result: pAkt inh, gsp ag, gsp antag)
O=C(NC(=S)Nc1ccccc1N1CCN(C(=O)c2ccccc2)CC1)c1ccccc1F	ClpP mod 32µM
COc1ccc(-c2nnc(-c3ccc(N(C)C)cc3)o2)cc1	ClpP mod inconclusive
CCCSc1nnc2c(n1)OC(CC)N(C(C)=O)c1ccccc1-2 (configuration not stated)	none (no result: pAkt inh, gsp ag, gsp antag)
CNC(=O)c1ccc2nc(-c3ccccc3)c(-c3ccccc3)nc2c1	none (no result: pAkt inh, gsp ag, gsp antag, RXFP1 ag, RXFP1 antag)
COC(=O)c1[nH]c2ccc(F)cc2c1NC(=O)CCN1CC(C)OC(C)C1 (configuration not stated)	ClpP mod 16µM
Clc1ccc(-n2ncc3c(N4CCCCCC4)ncnc32)cc1	none (no result: RXFP1 antag)
COc1cccc(CN2C(=O)c3ccccc3C2C(=O)NCC2CCCO2)c1 (configuration not stated)	none
CCOC(=O)c1sc(C)c2c1NC1(CCCCCC1)NC2=O	gsp antag inconclusive, ClpP mod inconclusive
CCc1c(C)n2nc(C)cc2[nH]c1=O	ClpP mod 13µM
CCCn1c(CCC(=O)O)ccc1-c1cccs1	ClpP mod 25µM
C[C@@H](NCCCc1cccc(C(F)(F)F)c1)c1cccc2ccccc12	RXFP1 antag -68.2 (no result: pAkt inh, gsp ag, gsp antag, RXFP1 ag)
Cc1cccc(CCNC(=O)CCCOc2cc(=O)n(C)c3ccccc23)c1	none (no result: ClpP mod)
Cc1cnc(C(=O)Nc2cccc3cccnc23)cn1	pAkt inh -109%
Fc1ccc(NC(=S)Nc2ccc(Br)cc2)cc1	ClpP mod 28µM
CCOc1ccccc1-c1cc(-c2ccccc2)nc2c1c(=O)n(C)c(=O)n2C	ClpP mod 32µM
CC(C)Sc1nc(NCc2ccco2)c2c3c(sc2n1)COC(C)(C)C3	pAkt inh -118%, ClpP mod 28µM
COc1ccc(CNC(=O)Cn2ccc3cc(S(=O)(=O)N4CCCCCC4)ccc32)c(OC)c1	none (no result: pAkt inh, gsp ag, gsp antag)
CCOc1cccc(-c2c(C(=O)N/N=C/c3ccsc3)nnn2-c2nonc2N)c1	RXFP1 antag -61
Cc1cccc(N(C(=O)CCC(=O)Nc2cc(C)on2)C(C(=O)NC2CCCC2)c2ccc(C)o2)c1 (configuration not stated)	none
CC(=O)c1ccc(N2CCN(CC(O)COC(c3ccccc3)c3ccccc3)CC2)cc1 (configuration not stated)	gsp ag inconclusive, RXFP1 antag -79.2 (no result: ClpP mod)
O=C(CCn1cnc2onc(-c3ccc(F)cc3)c2c1=O)N1CCN(c2ccccc2F)CC1	none (no result: pAkt inh, gsp ag, gsp antag)
CCc1cc(/C(Cc2csc(C)n2)=N/O)c(O)cc1O	pAkt inh -103.8%
CN(CC(=O)Nc1cc(S(=O)(=O)N2CCCC2)ccc1Cl)Cc1nc2ccccc2c(=O)[nH]1	gsp antag inconclusive (no result: RXFP1 ag)
Cn1ccnc1Sc1ccc(C(N)=O)cc1[N+](=O)[O-]	ClpP mod 32µM
O=C(Nc1ccc(NC(=O)C2CCCN2C(=O)OCc2ccccc2)cc1)c1ccco1 (configuration not stated)	none
CCC(=O)NC1=C(C#N)C2(CCCC2)Cc2ccccc21	ClpP mod 32µM
CC(C)NC(=O)C1(C)CN(S(C)(=O)=O)CC(=O)N1Cc1cccc(F)c1 (configuration not stated)	none (no result: gsp ag, gsp antag, RXFP1 ag, RXFP1 antag)
CCNc1cccc2c1C(=O)N(C)C2=O	none
CCOc1cc(-c2nnc(-c3ccco3)o2)cc(OCC)c1OCC	ClpP mod 22µM
CCOc1ccc(CCNS(=O)(=O)c2cnc[nH]2)cc1OCC	pAkt inh -132%
CCOc1cc2[nH]c(=S)n(CCCCC(=O)NCc3ccco3)c(=O)c2cc1OCC	gsp ag inconclusive, RXFP1 ag inconclusive
CCCOc1ccc(C2C(=O)N(C3CCCCC3)CC(=O)N2CCC2=CCCCC2)cc1OC (configuration not stated)	none (no result: pAkt inh, gsp ag, gsp antag)
Cc1n[nH]c(=S)c2nn(-c3ccccc3F)c(C)c12	gsp ag inconclusive, RXFP1 ag inconclusive
Cc1ccc(S(=O)(=O)N2CCc3cc(C(=O)NCCc4ccccc4)ccc32)cc1	none (no result: pAkt inh, gsp ag, gsp antag)
O=C(Cc1ccc(S(=O)(=O)N2CCOCC2)s1)Nc1ccccc1N1CCOCC1	ClpP mod 14.1µM
COc1ccc(Nc2nc(C)cc(-c3cc(-c4ccccc4)on3)n2)cc1	ClpP mod 28µM (no result: RXFP1 ag, RXFP1 antag)
C=C(Br)COC(c1ccco1)[C@H](Cc1ccccc1)NC(=O)OC(C)(C)C (some centres not stated)	none (no result: pAkt inh, gsp ag, gsp antag, RXFP1 ag, RXFP1 antag)
CC(=O)Nc1ccc(S(=O)(=O)O)c2cc(S(=O)(=O)O)c(N=Nc3ccc(N=Nc4ccc(S(=O)(=O)O)cc4)c4ccc(S(=O)(=O)O)cc34)c(O)c12	none (no result: pAkt inh, gsp ag, gsp antag, RXFP1 ag, RXFP1 antag)
CCOc1ccc(-c2nnc(-c3cccs3)o2)cc1OCC	none
CC(C)CC(NC(=O)c1ccc(Cl)cc1)C(=O)OCc1cc([N+](=O)[O-])cc2c1OCOC2 (configuration not stated)	ClpP mod 22.4µM
O=C(Nc1cccc(C(F)(F)F)c1)c1cccnc1NCCO	none (no result: ClpP mod)
O=C(CCN1C(=O)C2C3C=CC(C3)C2C1=O)NCc1cccnc1 (configuration not stated)	ClpP mod 13µM
O=S(=O)(Cc1ccccc1)C1CCCCC1O (configuration not stated)	ClpP mod 14.1µM
Cc1ccc(C)c(N2CCN(C(=O)CCn3c(=S)[nH]c4cc5c(cc4c3=O)OCO5)CC2)c1	gsp ag inconclusive, RXFP1 antag -68 (no result: pAkt inh)
Cc1ccc(NC(=O)CN(C)S(=O)(=O)c2ccc3c(c2)n(C)c(=O)c(=O)n3C)c(C)c1	gsp ag inconclusive, ClpP mod 32µM!
CC(=O)O[C@H]1CC[C@@]2(C)C(=CC[C@@H]3[C@@H]2CC[C@]2(C)C(C(C)=O)=CC[C@@H]32)C1	none (no result: pAkt inh, gsp ag, gsp antag, ClpP mod, RXFP1 ag)

From PubChem BioAssay
